Data from PubChem BioAssay (NCATS).
Records with an inconclusive call do not appear. Where a call stands in place of a potency, no number is given. Unmarked numbers belong to inactive results. Active and inactive are the calls of the source. Calls come from the whole dose curve; as a rule, active = well fitted cell-killing curve with a large enough effect; inconclusive = small, poorly fitted or top-dose-only effect; inactive = flat fitted curve, though single readings scatter.

Experiment: NCATS anti-infectives library activity on HEK293 viability as a counter-qHTS vs the C. elegans viability qHTS (AID 1745854)
Summary of the method: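 CellTiter-Glo luminescence, read on a CCD imager, scored viability of HEK293 cells after 24 hr compound exposure at 37C. Library tested in several concentrations, 1:5 steps, up to 41.7 uM; digitonin served as control.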

With Nc1cccc(C(OCCN2CCCCC2)c2cc3nccc(C(=O)O)c3s2)c1 (stereo unspecified) as the molecule, how does the Potency read?
Its Potency is “inactive”.
